The values below come from PubChem BioAssay AID1986 (Sanford-Burnham Center for Chemical Genomics, 2009).

The experiment is described as follows: inhibitors of HIV fusion peptide binding, primary screen, biochemical, uHTS, fluorescence dequenching (AID 1986). The settings on record: cell-free peptide binding, 30 min, stronger effect = higher value.
[1] abbreviates: measured here: repeat confirmation average inhibition, at 18.6 µM.

Out of some 290,000 compounds screened, about 890 (0.31%) were called active. Rule as the data show it: active = inhibition mostly above about 52% (no sharp cut-off); inactive = mostly below about 76%. Shown is part of a subset that was picked to be rich in actives.

As for `COCCNC(=S)N1CCN(c2cccc(C(F)(F)F)c2)CC1`, the inhibition (in general, the drop in the measured response relative to a control, in per cent) (at 20 µM) was -0.5% (inactive).

For the molecule `Cc1nc(=O)c(-c2ccccc2)c(C)n1CCCCCC(=O)O`, where the note is “at 20 µM”, the inhibition was -2.3% (inactive).

Regarding `COc1ccccc1C(=O)C1CCCN(C(=O)c2cc(CC(C)C)nc(C)n2)C1` (centres undefined), where the note is “at 20 µM”, the inhibition was -0.9% (inactive).

In the case of `O=C(COc1ncnc2ccccc12)Nc1cc([N+](=O)[O-])ccc1Cl`, the inhibition (at 20 µM) was -0.3% (inactive).

Consider `O=c1c2ccccc2c(/C=N/NS(=O)(=O)c2ccccc2)c(O)n1-c1ccccn1`, for which the inhibition by setting is: (at 20 µM) 109% (active); under setting [1], 78.3%.

`O=C(O)C(c1ccccc1)N1C(=O)/C(=C\c2ccc(-c3cccc(Cl)c3)o2)SC1=S` (centres undefined): the inhibition reads like this: (at 20 µM) 91.2% (active); under setting [1], 120%.

Consider `CC1=CN2C(=N)/C(=C/c3ccc(C)o3)C(=O)N=C2S1`, for which the inhibition (at 20 µM) was 5.4% (inactive).

With `N#Cc1c(C(F)(F)F)cc(-c2ccccc2)nc1SCCN1CCOCC1`, the inhibition (at 20 µM) is 2.6% (inactive).

For the molecule `CCOC(=O)C(NC(C)=O)(Nc1ccc(S(=O)(=O)Nc2cc(C)on2)cc1)C(F)(F)F` (centres undefined), the inhibition (at 20 µM) was 3.7% (inactive).

As for `Cc1ccc(S(=O)(=O)/N=C2/NC(=O)/C(=C/c3ccccn3)S2)cc1`, for the setting “at 20 µM”, the inhibition is 13% (inactive).

For `COc1ccc2cc(C#N)c(N3CCOCC3)nc2c1`, the inhibition (at 20 µM) is 2.4% (inactive).

Turning to `Cc1cc(C)c2nc(-n3nc(C)cc3N)cc(C)c2c1`, the inhibition (at 20 µM) was -0.5% (inactive).

For the molecule `CN(/C=C/C(=C\C=[N+](C)c1ccccc1)OCCCS(=O)(=O)[O-])c1ccccc1`, the inhibition (at 20 µM) was 24.5% (inactive).

For `CCS(=O)(=O)C1=NN2C(=N)/C(=C\c3ccc(SCc4ccco4)o3)C(=O)N=C2S1`, the inhibition (at 20 µM) was 72.8% (active).

As to `COc1ccc(-c2cc(-c3ccco3)[nH]c(=O)c2C#N)cc1`, the inhibition (at 20 µM) is 48.8% (inactive).

As for `N=C1S/C(=C\c2ccc(-c3cccc(Cl)c3)o2)C(=O)N1c1nccs1`, the inhibition by setting is: (at 20 µM) 68.1% (inactive); under setting [1], 15.5%.

`COc1ccc(CC(=O)Nc2c(C(=O)N3CCN(c4ncccn4)CC3)oc3ccccc23)cc1`: under “at 20 µM”, the inhibition was -0.6% (inactive).

`NC(=O)C1CCN(C(=O)CN2CCc3ccccc32)CC1`: the inhibition (at 20 µM) was -0.5% (inactive).

With `Cc1ccc(N2C(=O)c3ccc(C(=O)O)cc3C2=O)c(C)c1`, the inhibition (at 20 µM) is -0.3% (inactive).

As to `N#C/C(=C\c1ccc(N2CCOCC2)o1)c1nc2ccccc2[nH]1`, under “at 20 µM”, the inhibition is 48.3% (inactive).

For `CCOc1ccc(C2C(C(=O)c3ccc(C)o3)=C(O)C(=O)N2Cc2cccnc2)cc1` (centres undefined), the inhibition (at 20 µM) is -3.1% (inactive).

Turning to `COc1cc(/C=C2/SC(=S)N(Cc3ccccc3)C2=O)ccc1O`, the inhibition (at 20 µM) was 6% (inactive).

Take `CCc1ccc[n+](-c2[nH]c(=O)sc2/C=N/NC([S-])=Nc2ccccc2)c1`: under “at 20 µM”, the inhibition was 57% (active).

With `CN(NC(=O)Nc1ccc(Cl)cc1)c1c(Cl)c(Cl)nn1C`, the inhibition (at 20 µM) was -1.2% (inactive).

Regarding `COc1ccc(NC(=O)c2ccccc2OCc2c(C)noc2C)cc1OC`, where the note is “at 20 µM”, the inhibition was 2.3% (inactive).

Take `Cn1c(N=Nc2ccccc2)nc2ccccc21`: under “at 20 µM”, the inhibition is 101% (active).

`CCOC(=O)c1c(NC(=S)Nc2ccc(Cl)cc2)sc2c1CCN(C)C2`: the inhibition (at 20 µM) was 23.1% (inactive).

In the case of `CC1=CC2=NC(=O)/C(=C\c3ccc(-c4ccc(Cl)cc4)o3)C(=N)N2O1`, the inhibition (at 20 µM) is 13.2% (inactive).

For the molecule `C#CCn1c(-c2cccs2)nc2ccccc21`, the inhibition (at 20 µM) was 0% (inactive).

For `CCOc1ccc(NC(=O)CSc2ncn[nH]2)c([N+](=O)[O-])c1`, for the setting “at 20 µM”, the inhibition is 0.8% (inactive).

As to `C[C@H]1c2cccc(O)c2C(O)=C2C(=O)[C@]3(O)C(O)=C(C(N)=O)C(=O)[C@@H](N(C)C)[C@@H]3[C@@H](O)[C@@H]21`, the inhibition (at 20 µM) is 16% (inactive).

As for `COc1ccc(NC(=O)CC2Nc3cccc4cccc(c34)NC2=O)cc1` (centres undefined), the inhibition is, setting by setting: (at 20 µM) 51.5% (inactive); under setting [1], -2.3%.

Take `O=C(O)CCCN1C(=O)/C(=C/c2cn(-c3ccccc3)nc2-c2cccs2)SC1=S`: the inhibition is, setting by setting: (at 20 µM) 79.6% (active); under setting [1], 142%.

Regarding `Cc1cc(C)c(C)c(N=Nc2nc3ccccc3n2C)c1C`, under “at 20 µM”, the inhibition was -5.2% (inactive).

For `CC(C)n1cc(C(=O)c2ccccc2O)cc(C#N)c1=O`, where the note is “at 20 µM”, the inhibition is -0.9% (inactive).

With `CCNc1nc(NC(C)C)nc(SCCOC(=O)c2ccccc2)n1`, the inhibition (at 20 µM) is 2.3% (inactive).

For `CC1=Nc2nc(N3CCCCC3)c(C#N)c3c4c(nc(c23)N1)N(c1ccc(C(C)C)cc1)C(=O)C4`, where the note is “at 20 µM”, the inhibition is 63.9% (active).

In the case of `CN1CC=C2C(C#N)=C(N)C(C#N)(C#N)[C@H](c3cccc(Cl)c3)C2C1` (some centres undefined), under “at 20 µM”, the inhibition is 25.6% (inactive).

In the case of `CCOc1ccccc1C(=O)NC1CCN(Cc2ccccc2)CC1`, the inhibition (at 20 µM) was -0.3% (inactive).

As for `COc1ccc(NC(=O)CSc2nnc(C)c3ccccc23)cc1`, the inhibition (at 20 µM) is 0.4% (inactive).

For the molecule `O=C(NNC(=S)NC1CCCCC1)c1ccccc1O`, the inhibition (at 20 µM) was 3.3% (inactive).

With `Cc1ccc(S(=O)(=O)NC(=O)c2ccc(-c3ccc(-c4ccccc4)cc3)o2)c(C)c1`, the inhibition (at 20 µM) was 52.6% (active).

Take `Oc1sc(C=Nc2ccc(F)cc2)c2ccccc12`: the inhibition by setting is: (at 20 µM) 55% (inactive); under setting [1], 23%.
